Results published in PubChem BioAssay (EPA / NIEHS).
The source made the active and inactive calls. Rule for the calls: active = hit-call score of the fitted dose curve at least 0.9, where 1 is the maximum; inactive = score below 0.9.

Key:
[1] = ATG_CRE_CIS: Attagene CIS-FACTORIAL HepG2 Assay for human cAMP Responsive Element (CRE) binding protein 3 (AID 2282926); conditions: HepG2 CRE cis-reporter, Attagene multiplexed mRNA; actives raise or lower the signal
In short: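 Readout: fluorescently labelled reporter transcripts resolved by capillary electrophoresis after RT-PCR, taken 24 h post-dosing in transfected HepG2. Endogenous transcription factor activity drives each cis-element reporter; gain or loss of signal fitted relative to DMSO control.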

[2] = molecular target: CCAAT/enhancer-binding protein beta (Homo sapiens) (UniProt P17676); test: ATG_C_EBP_CIS: Attagene CIS-FACTORIAL HepG2 Assay for human CCAAT/Enhancer Binding Protein (C/EBP) beta (AID 2282927); conditions: HepG2 Attagene cis-factorial transcription factor reporter; actives raise or lower the signal
CCAAT/enhancer-binding protein beta (Homo sapiens), sequence (P17676 whole entry, looked up): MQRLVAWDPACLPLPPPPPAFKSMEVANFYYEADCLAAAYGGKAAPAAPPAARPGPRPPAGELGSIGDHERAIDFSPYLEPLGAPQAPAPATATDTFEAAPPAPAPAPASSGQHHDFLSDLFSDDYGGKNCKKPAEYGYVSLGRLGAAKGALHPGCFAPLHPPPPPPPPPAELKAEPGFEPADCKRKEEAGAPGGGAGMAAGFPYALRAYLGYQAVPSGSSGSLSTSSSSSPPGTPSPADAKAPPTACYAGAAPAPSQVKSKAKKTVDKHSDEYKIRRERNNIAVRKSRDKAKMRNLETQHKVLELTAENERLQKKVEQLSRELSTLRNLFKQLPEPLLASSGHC
In short: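 HepG2 transiently transfected with multiplexed reporter units under cis-regulatory promoters reporting endogenous C/EBPb activity. After 24 h exposure, reporter mRNA assayed by RT-PCR, fluorescent labelling, HpaI digestion and capillary electrophoresis; bidirectional fitting versus DMSO.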

[3] = ATG_CMV_CIS: Attagene CIS-FACTORIAL HepG2 Assay for human CMV (Internal Marker) (AID 2282928); conditions: HepG2 CMV promoter reporter, transcription factor profiling; actives raise or lower the signal;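 note: endpoint acts as a background internal control marker rather than a target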
In short: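 Fluorescence intensity of RT-PCR-derived reporter fragments, resolved by capillary electrophoresis, gives the signal. HepG2 liver cells bearing transfected cis-element reporters were treated 24 h; activity in either direction was fit relative to DMSO-treated controls.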

[4] = ATG_AP_2_CIS: Attagene CIS-FACTORIAL HepG2 Assay for human Activator Protein 2 (AP-2) (AID 2282932); conditions: HepG2 AP-2 cis-reporter, Attagene transcription factor profiling; actives raise or lower the signal
In short: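 Liver-derived HepG2 line, cis-reporter system measuring endogenous factors; 24 h dosing; reporter mRNA detected by fluorescent RT-PCR and capillary electrophoresis.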

[5] = ATG_BRE_CIS: Attagene CIS-FACTORIAL HepG2 Assay for human Bone Morphogenetic Protein (BMP) Response Element (BRE) (AID 2282933); conditions: HepG2 BMP response element reporter, Attagene transcription factor profiling; actives raise or lower the signal
In short: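 A HepG2 multiplex reporter system measured inducible reporter mRNA 24 h post-dosing. Detection: RT-PCR, 6-FAM primer extension, HpaI digestion, capillary electrophoresis. Activity fitted bidirectionally relative to DMSO.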

[6] = molecular target: Transcription factor E2F1 (Homo sapiens) (UniProt Q01094); test: ATG_E2F_CIS: Attagene CIS-FACTORIAL HepG2 Assay for human E2F Transcription Factor 1 (AID 2282935); conditions: HepG2 Attagene cis-reporter, E2F reporter RNA transcripts; actives raise or lower the signal
Transcription factor E2F1 (Homo sapiens), sequence (Q01094 whole entry, looked up): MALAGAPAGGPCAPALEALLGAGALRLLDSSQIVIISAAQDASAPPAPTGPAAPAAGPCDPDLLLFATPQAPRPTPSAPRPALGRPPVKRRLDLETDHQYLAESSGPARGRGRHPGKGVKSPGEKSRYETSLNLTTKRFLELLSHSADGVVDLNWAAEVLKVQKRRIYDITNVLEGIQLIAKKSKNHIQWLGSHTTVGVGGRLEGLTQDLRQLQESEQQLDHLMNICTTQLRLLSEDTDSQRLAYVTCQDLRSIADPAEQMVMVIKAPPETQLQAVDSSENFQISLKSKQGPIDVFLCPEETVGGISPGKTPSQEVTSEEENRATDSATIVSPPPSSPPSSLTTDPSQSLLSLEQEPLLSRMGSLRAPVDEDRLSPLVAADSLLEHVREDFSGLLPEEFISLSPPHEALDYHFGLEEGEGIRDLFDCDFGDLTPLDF
In short: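 Liver-derived HepG2 cells expressing transfected promoter-driven reporter units received test chemical for 24 hours. Signal gains or losses were fitted bidirectionally against DMSO.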

[7] = ATG_E_Box_CIS: Attagene CIS-FACTORIAL HepG2 Assay for human Enhancer Box (E-box) (AID 2282936); conditions: HepG2 E-box cis-reporter transcription, actives raise or lower the signal
In short: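 In this cell-based setup, HepG2 cells bearing transfected promoter-driven reporter units were exposed to chemicals for 24 h; reporter transcripts were amplified, 6-FAM-labelled, cut with HpaI and sized by capillary electrophoresis.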

[8] = ATG_M_61_CIS: Attagene CIS-FACTORIAL HepG2 Assay for M61 Transcription Factor (Internal Marker) (AID 2282937); conditions: HepG2 Attagene CIS-FACTORIAL M61 internal marker reporter; actives raise or lower the signal
In short: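 Endogenous transcription factor activity in HepG2 is read through transiently transfected cis-element reporter units. After 24 h dosing, RNA undergoes reverse transcription, PCR and primer extension with 6-FAM before capillary electrophoresis; DMSO-referenced bidirectional fit.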

[9] = ATG_EGR_CIS: Attagene CIS-FACTORIAL HepG2 Assay for human Early Growth Response 1 (EGR1) (AID 2282938); conditions: HepG2 Attagene CIS-FACTORIAL EGR reporter mRNA; actives raise or lower the signal
In short: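 Activity is taken as induction or loss of reporter mRNA versus DMSO, fitted bidirectionally. Transcripts from cis-regulated reporter units in transiently transfected HepG2 were measured after 24 h by RT-PCR with capillary electrophoresis.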

[10] = ATG_Ets_CIS: Attagene CIS-FACTORIAL HepG2 Assay for human Erythroblast Transformation Specific (ETS) (AID 2282941); conditions: HepG2 ETS cis-reporter transcription, actives raise or lower the signal
In short: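 Multiplexed reporter transcript profiling: HepG2, 24 h treatment, total RNA to cDNA, PCR, 6-FAM labelling, HpaI cut, capillary electrophoresis. Gain- or loss-of-signal fitted against DMSO.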

[11] = ATG_FoxO_CIS: Attagene CIS-FACTORIAL HepG2 Assay for human Forkhead box O (FoxO) (AID 2282943); conditions: HepG2 Attagene cis-reporter, FoxO element, mRNA; actives raise or lower the signal
In short: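 HepG2 cells transiently transfected with cis-element-driven reporter units report endogenous FoxO activity. After 24 h chemical exposure, reporter mRNA quantified by RT-PCR, fluorescent labeling, HpaI digestion and capillary electrophoresis; bidirectional fit versus DMSO.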

[12] = ATG_GLI_CIS: Attagene CIS-FACTORIAL HepG2 Assay for human Zinc Finger Protein GLI1 (AID 2282945); conditions: HepG2, Attagene cis-factorial reporter mRNA, GLI element; actives raise or lower the signal
In short: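 Transiently transfected HepG2 cells report endogenous transcription factor activity via cis-element-driven reporter units. After 24 h compound exposure, reporter mRNA was measured by RT-PCR with capillary electrophoresis; bidirectional fitting against DMSO baseline.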

[13] = ATG_ISRE_CIS: Attagene CIS-FACTORIAL HepG2 Assay for human Interferon Regulatory Factor 1 (IRF1) binding to an Interferon-Stimulated Response Element (ISRE) (AID 2282948); conditions: HepG2 ISRE cis-reporter (Attagene), mRNA transcription readout; actives raise or lower the signal
In short: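 Signal reflects induction or loss of ISRE-linked reporter mRNA in transiently transfected HepG2 cells after a 24 h treatment, detected by fluorescent RT-PCR fragments on capillary electrophoresis and normalised to DMSO.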

[14] = ATG_M_32_CIS: Attagene CIS-FACTORIAL HepG2 Assay for M32 Transcription Factor (Internal Marker) (AID 2282949); conditions: HepG2 Attagene cis-factorial M32 reporter, mRNA; actives raise or lower the signal;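 note: background control marker of the multiplexed CIS panel rather than a real target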
In short: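 HepG2 human liver cells transiently transfected with cis-promoter-driven multiple reporter transcription units, dosed 24 h. Reporter mRNA quantified by RT-PCR, FAM-labelled primer extension, HpaI digest and capillary electrophoresis; bidirectional fit versus DMSO baseline.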

[15] = ATG_M_06_CIS: Attagene CIS-FACTORIAL HepG2 Assay for M06 Transcription Factor (Internal Marker) (AID 2282950); conditions: HepG2 Attagene CIS-FACTORIAL M06 internal marker reporter; actives raise or lower the signal
In short: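 Cells (HepG2, transiently carrying cis-driven reporter units) receive chemical for 24 h before RNA isolation. Reporter cDNA is PCR-amplified, FAM-labelled by primer extension, HpaI-digested and sized on a capillary analyser.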

[16] = ATG_MRE_CIS: Attagene CIS-FACTORIAL HepG2 Assay for human Metal Responsive Element (MRE) (AID 2282954); conditions: HepG2 MRE cis-reporter transcription, Attagene multiplex; actives raise or lower the signal
In short: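 Measured here is mRNA induction from an MRE cis-element reporter in HepG2 after 24 h, quantified by fluorescence of labelled RT-PCR products on capillary electrophoresis; gain- and loss-of-signal fits use DMSO as baseline.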

[17] = ATG_PXRE_CIS: Attagene CIS-FACTORIAL HepG2 Assay for human Pregnane X Receptor Element (PXRE) (AID 2282957); conditions: HepG2 Attagene CIS-FACTORIAL PXRE reporter, mRNA; actives raise or lower the signal
In short: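 Read-out: fluorescence of reporter-specific RT-PCR products resolved by capillary electrophoresis, fitted bidirectionally relative to DMSO. Human HepG2 liver cells carried transfected cis-promoter reporter units and were exposed to chemicals for 24 h.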

[18] = ATG_Sox_CIS: Attagene CIS-FACTORIAL HepG2 Assay for human SRY-box transcription factor (SOX) (AID 2282960); conditions: HepG2 Attagene cis-factorial SOX reporter, mRNA; actives raise or lower the signal
In short: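 Measures mRNA induction of a SOX1-associated reporter in HepG2 after 24 h dosing. Fluorescently labelled RT-PCR fragments are separated by capillary electrophoresis, and gain or loss relative to DMSO control is fitted.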

[19] = molecular target: Transcription factor Sp1 (Homo sapiens) (UniProt P08047); test: ATG_Sp1_CIS: Attagene CIS-FACTORIAL HepG2 Assay for human Specificity Protein 1 (Sp1) (AID 2282961); conditions: HepG2 Sp1 cis-reporter transcription, actives raise or lower the signal
Transcription factor Sp1 (Homo sapiens), sequence (P08047 whole entry, looked up): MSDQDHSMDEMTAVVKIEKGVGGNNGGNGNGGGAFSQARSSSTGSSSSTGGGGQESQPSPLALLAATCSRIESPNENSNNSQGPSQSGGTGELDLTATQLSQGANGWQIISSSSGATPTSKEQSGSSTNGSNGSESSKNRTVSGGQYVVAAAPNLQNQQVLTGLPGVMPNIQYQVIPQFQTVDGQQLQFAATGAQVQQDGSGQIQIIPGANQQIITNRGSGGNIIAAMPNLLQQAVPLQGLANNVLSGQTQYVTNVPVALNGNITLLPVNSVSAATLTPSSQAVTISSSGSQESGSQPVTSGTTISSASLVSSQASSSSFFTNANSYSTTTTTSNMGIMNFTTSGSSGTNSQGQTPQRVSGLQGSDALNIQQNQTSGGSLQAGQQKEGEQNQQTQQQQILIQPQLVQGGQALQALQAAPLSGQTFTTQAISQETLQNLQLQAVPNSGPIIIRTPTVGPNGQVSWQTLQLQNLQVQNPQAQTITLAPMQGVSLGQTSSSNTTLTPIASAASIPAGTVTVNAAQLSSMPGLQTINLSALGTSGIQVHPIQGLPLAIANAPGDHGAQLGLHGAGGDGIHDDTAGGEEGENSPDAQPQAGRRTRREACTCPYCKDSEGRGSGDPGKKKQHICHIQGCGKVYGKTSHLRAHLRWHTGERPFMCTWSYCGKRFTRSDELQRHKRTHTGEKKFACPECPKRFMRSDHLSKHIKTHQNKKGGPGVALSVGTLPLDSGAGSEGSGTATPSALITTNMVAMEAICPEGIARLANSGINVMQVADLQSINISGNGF
In short: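 Cells: HepG2, transiently transfected with cis-regulated multiplexed reporters. Exposure: 24 h. Detection: reporter transcripts amplified, fluorescently labeled, restriction-digested and sized by capillary electrophoresis. Analysis: bidirectional fit relative to DMSO.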

[20] = ATG_SREBP_CIS: Attagene CIS-FACTORIAL HepG2 Assay for human Sterol Regulatory Element Binding (SREBP) (AID 2282962); conditions: HepG2 Attagene cis-factorial SREBP reporter, mRNA; actives raise or lower the signal
In short: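 Values derive from bidirectional curve fitting with DMSO as baseline. The underlying measurement is reporter mRNA from cis-element-regulated units in transiently transfected HepG2, quantified by RT-PCR and capillary electrophoresis after 24 h exposure.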

Measured: AC50

Cc1cc(O)cc(C)c1Cl
active: [1] 79 µM | [3] 37.3 µM | [19] 109 µM
inactive: all other assays above

CCCCCC[C@@H](O)C/C=C\CCCCCCCC(=O)O
active: [2] 77 µM | [5] 139 µM | [6] 177 µM | [7] 170 µM | [11] 156 µM | [16] 139 µM
inactive: all other assays above

CC/C=C\CC/C=C/C(OCC)OCC
active: [3] 150 µM | [10] 100 µM | [13] 142 µM | [16] 136 µM | [17] 4.02 µM | [18] 147 µM
inactive: all other assays above

CCC(=O)OCc1ccc(OC)cc1
active: [17] 29.7 µM
inactive: all other assays above

CCCCCCCCCCCCCC
inactive: all assays above

Clc1ccc(Sc2cc(Cl)c(Cl)cc2Cl)cc1
active: [17] 5.97 µM
inactive: all other assays above

O=C(C1CCCCC1)N1CC(=O)N2CCc3ccccc3C2C1 (stereo not given)
active: [17] 7.1 µM
inactive: all other assays above

Oc1ccc(Oc2ccccc2)cc1
active: [3] 44.9 µM | [16] 79 µM | [17] 26.4 µM
inactive: all other assays above
